# Inconclusive results are not listed. Activity calls are given as the source filed them. How the source made its calls: active means hit-call score of the fitted dose curve at least 0.9, where 1 is the maximum; inconclusive means response in the unintended direction; inactive means score below 0.9.
# Legend:
# [1] = ACEA_AR_antagonist_AUC_viability: ACEA Biosciences xCELLigence Real-Time Cell Analysis on Androgen Receptor Antagonism for Viability (AID 2283776);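 further: 22Rv1 human prostate cancer cells growing on impedance electrode plates; area under impedance growth curve at 80 h after dosing as viability; hits lower the growth signal relative to DMSO meaning cytotoxicity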
# Outline: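 22Rv1 prostate cells, continuous dosing up to 100 uM final (0.5% DMSO max), duplicate plates. Growth measured by impedance; AUC at 80 h, loss of signal vs DMSO.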
# [2] = test system: frog Estrogen Receptor (ESR1), gene 398734; assay: ATG_frER1_XSP1: Attagene TRANS-FACTORIAL Multi-Species (XSP1) HepG2 Assay for frog Estrogen Receptor (ESR1) (AID 2283777)
# Outline: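 HepG2 cells transiently transfected with GAL4-UAS reporter units and frog ER–Gal4 chimera were dosed for 24 h with 3 nM 6-alpha-fluorotestosterone present. Reporter mRNA was measured by RT-PCR and capillary electrophoresis; gain of signal fitted versus DMSO.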
# [3] = test system: zebrafish Estrogen Receptor (ESR2A), gene 317734; assay: ATG_zfER2a_XSP1: Attagene TRANS-FACTORIAL Multi-Species (XSP1) HepG2 Assay for zebrafish Estrogen Receptor (ESR2A) (AID 2283778)
# Outline: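 Reporter transcripts were quantified by RT-PCR, 6-FAM labelling, HpaI digestion and capillary electrophoresis after 24 h dosing. The cells were HepG2 transiently carrying a zebrafish ER2a–Gal4 construct plus multiplexed UAS reporters; medium contained 3 nM 6-alpha-fluorotestosterone.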
# [4] = biological target: chicken Estrogen Receptor (ESR1), ESR1 (gene 396099) (UniProt P06212); assay: ATG_chERa_XSP1: Attagene TRANS-FACTORIAL Multi-Species (XSP1) HepG2 Assay for chicken Estrogen Receptor (ESR1) (AID 2283779)
# Outline: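 Trans-activation of an exogenous chicken ERα–Gal4 chimera read as reporter transcript (RT-PCR, fluorescent labeling, capillary electrophoresis) after 24 h compound exposure of transfected HepG2; medium held 3 nM 6-alpha-fluorotestosterone. Positive-direction fit against DMSO.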
# [5] = test system: turtle Estrogen Receptor (ESR1), gene 101933533; assay: ATG_trERa_XSP1: Attagene TRANS-FACTORIAL Multi-Species (XSP1) HepG2 Assay for turtle Estrogen Receptor (ESR1) (AID 2283781)
# Outline: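 Transactivation measured 24 h post-dose as reporter mRNA (RT-PCR, fluorescent capillary electrophoresis) from an NR-Gal4 turtle ER construct in HepG2. Medium included 3 nM 6-alpha-fluorotestosterone; increase over DMSO fitted.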
# [6] = ACEA_ER_AUC_viability: ACEA Biosciences xCELLigence Real-Time Cell Analysis on Estrogen Receptor Agonism for Viability (AID 2283782);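 further: hit means loss of impedance signal meaning reduced cell growth or viability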
# Outline: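 Viability endpoint: reduced impedance area under the curve relative to DMSO, recorded by real-time electrode sensing over ~80 h of continuous exposure. Duplicate plates of T47D in hormone-depleted medium; eight concentrations, 1:4 dilutions, 100 uM maximum.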
# [7] = STM_H9_NormalizedViability: Cytotoxicity Assessment at 120 hours in the Stemina devTOX quickPredict H9 human embryonic stem cell (hESC)-based Assay (AID 2283784)
# Outline: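 Here, H9 cells received test compound with daily medium renewal. Each plate included methotrexate references (1uM, 5 nM), 0.1% DMSO and media blanks; CellTiter-Fluor RFU was normalized to DMSO.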
# AR (gene 367) [8] = biological target: AR (gene 367) (UniProt P10275); assay: ACEA_AR_antagonist_80hr: ACEA Biosciences xCELLigence Real-Time Cell Analysis on Androgen Receptor Antagonism for Proliferation (AID 2283787);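 further: 22Rv1 human prostate cancer cells with growth followed by electrical impedance; hits lower the impedance growth signal relative to DMSO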
# Outline: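 Impedance-based real-time growth of 22Rv1 prostate cells, read 80 h after dosing. Eight concentrations, 1:4 series, top 100 uM final (0.5% DMSO), n = 2; signal decrease scored against DMSO.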
# [9] = biological target: Estrogen receptor beta (Homo sapiens) (UniProt Q92731); assay: ATG_hERb_XSP1: Attagene TRANS-FACTORIAL Multi-Species (XSP1) HepG2 Assay for human Estrogen Receptor (ESR2) (AID 2283788)
# Outline: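 HepG2 cells transiently transfected with multiplexed GAL4-UAS reporter units carrying chimeric human ERβ-Gal4; 24 h compound exposure with 3 nM 6-alpha-fluorotestosterone present. Reporter mRNA quantified by RT-PCR, FAM labelling and capillary electrophoresis; gain-of-signal fitted versus DMSO.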
# [10] = biological target: GAL4 Transcription Factor (Internal Marker), GAL4 (gene 855828) (UniProt P04386); assay: ATG_GAL4_XSP1: Attagene TRANS-FACTORIAL Multi-Species (XSP1) HepG2 Assay for GAL4 Transcription Factor (Internal Marker) (AID 2283789)
# Outline: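 This background-control endpoint measures GAL4-driven reporter mRNA via RT-PCR and capillary electrophoresis of labelled fragments. Transiently transfected HepG2 cells were treated 24 h, with 3 nM 6-alpha-fluorotestosterone included, and gain-of-signal was fitted against DMSO.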
# [11] = ATG_M_06_XSP1: Attagene TRANS-FACTORIAL Multi-Species (XSP1) HepG2 Assay for M06 Transcription Factor (Internal Marker) (AID 2283790)
# Outline: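 This background-control readout tracks M06 reporter mRNA, measured by RT-PCR and capillary electrophoresis. HepG2 cells transiently carrying the GAL4-UAS reporter panel were dosed for 24 h with 3 nM 6-alpha-fluorotestosterone added for partial AR stimulation; increases were scored relative to DMSO.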
# [12] = ATG_M_61_XSP1: Attagene TRANS-FACTORIAL Multi-Species (XSP1) HepG2 Assay for M61 Transcription Factor (Internal Marker) (AID 2283797)
# Outline: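 Background-control readout: reporter transcripts measured by RT-PCR and capillary electrophoresis 24 h after dosing transiently transfected HepG2 multi-reporter cells, with 3 nM 6-alpha-fluorotestosterone present. Fitted in the positive direction relative to DMSO.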
# [13] = biological target: Peroxisome proliferator-activated receptor gamma (Homo sapiens) (UniProt P37231); assay: ATG_hPPARg_XSP1: Attagene TRANS-FACTORIAL Multi-Species (XSP1) HepG2 Assay for human Peroxisome Proliferator-activated Receptor gamma (PPARg) (AID 2283800)
# Outline: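 Reporter mRNA induction, measured by RT-PCR with capillary electrophoresis 24 h after dosing, scored as gain over DMSO. Transfected HepG2 cells express exogenous NR-Gal4 chimeras driving GAL4-UAS reporters; medium includes 3 nM 6-alpha-fluorotestosterone.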
# [14] = biological target: mouse Peroxisome Proliferator-activated Receptor gamma (PPARg), Pparg (gene 19016) (UniProt P37238); assay: ATG_mPPARg_XSP1: Attagene TRANS-FACTORIAL Multi-Species (XSP1) HepG2 Assay for mouse Peroxisome Proliferator-activated Receptor gamma (PPARg) (AID 2283802)
# Outline: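 Readout is reporter mRNA induction, measured by RT-PCR with 6-FAM labelling, HpaI digestion and capillary electrophoresis, 24 h post-dose relative to DMSO. Transient multi-reporter transfection of human HepG2 with mouse PPARg–GAL4 fusion; 3 nM 6-alpha-fluorotestosterone included.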
# AR (gene 367) [15] = biological target: AR (gene 367) (UniProt P10275); assay: ACEA_AR_agonist_80hr: ACEA Biosciences xCELLigence Real-Time Cell Analysis on Androgen Receptor Agonism for Proliferation (AID 2283783);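 further: hits increase impedance growth signal above DMSO baseline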
# Outline: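 Eight concentrations, 1:4 serial dilution from a 100 uM final top, in biological duplicate. Impedance-based real-time growth of 22Rv1 cells after overnight baseline, recorded hourly and read at 80 hours. Controls: testosterone, MG132, assay media.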
# [16] = biological target: Estrogen receptor (Homo sapiens) (UniProt P03372); assay: ATG_hERa_XSP1: Attagene TRANS-FACTORIAL Multi-Species (XSP1) HepG2 Assay for human Estrogen Receptor (ESR1) (AID 2283780)
# Outline: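 Reporter transcripts from multiplexed GAL4-UAS units driven by NR-Gal4 chimeras in transiently transfected HepG2 were measured by RT-PCR with capillary electrophoresis 24 h post-dose, with 3 nM 6-alpha-fluorotestosterone present; gain-of-signal relative to DMSO.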
# [17] = ATG_M_32_XSP1: Attagene TRANS-FACTORIAL Multi-Species (XSP1) HepG2 Assay for M32 Transcription Factor (Internal Marker) (AID 2283799)
# Outline: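 Reporter transcripts from the M32 internal-control unit measured by RT-PCR, FAM labelling, HpaI digestion and capillary electrophoresis after 24 h compound exposure of transfected HepG2, 3 nM 6-alpha-fluorotestosterone included; DMSO baseline, positive-direction fit.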
# [18] = test system: zebrafish Peroxisome Proliferator-activated Receptor gamma (PPARg), gene 557037; assay: ATG_zfPPARg_XSP1: Attagene TRANS-FACTORIAL Multi-Species (XSP1) HepG2 Assay for zebrafish Peroxisome Proliferator-activated Receptor gamma (PPARg) (AID 2283801)
# Outline: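 Trans-activation readout of chimeric zebrafish PPARg–GAL4 in transiently transfected human HepG2 cells, 24 h chemical exposure (medium includes 3 nM 6-alpha-fluorotestosterone). Reporter transcripts measured by RT-PCR and capillary electrophoresis, fitted as gain over DMSO.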
# Sequence of AR (gene 367) (P10275 whole entry, looked up): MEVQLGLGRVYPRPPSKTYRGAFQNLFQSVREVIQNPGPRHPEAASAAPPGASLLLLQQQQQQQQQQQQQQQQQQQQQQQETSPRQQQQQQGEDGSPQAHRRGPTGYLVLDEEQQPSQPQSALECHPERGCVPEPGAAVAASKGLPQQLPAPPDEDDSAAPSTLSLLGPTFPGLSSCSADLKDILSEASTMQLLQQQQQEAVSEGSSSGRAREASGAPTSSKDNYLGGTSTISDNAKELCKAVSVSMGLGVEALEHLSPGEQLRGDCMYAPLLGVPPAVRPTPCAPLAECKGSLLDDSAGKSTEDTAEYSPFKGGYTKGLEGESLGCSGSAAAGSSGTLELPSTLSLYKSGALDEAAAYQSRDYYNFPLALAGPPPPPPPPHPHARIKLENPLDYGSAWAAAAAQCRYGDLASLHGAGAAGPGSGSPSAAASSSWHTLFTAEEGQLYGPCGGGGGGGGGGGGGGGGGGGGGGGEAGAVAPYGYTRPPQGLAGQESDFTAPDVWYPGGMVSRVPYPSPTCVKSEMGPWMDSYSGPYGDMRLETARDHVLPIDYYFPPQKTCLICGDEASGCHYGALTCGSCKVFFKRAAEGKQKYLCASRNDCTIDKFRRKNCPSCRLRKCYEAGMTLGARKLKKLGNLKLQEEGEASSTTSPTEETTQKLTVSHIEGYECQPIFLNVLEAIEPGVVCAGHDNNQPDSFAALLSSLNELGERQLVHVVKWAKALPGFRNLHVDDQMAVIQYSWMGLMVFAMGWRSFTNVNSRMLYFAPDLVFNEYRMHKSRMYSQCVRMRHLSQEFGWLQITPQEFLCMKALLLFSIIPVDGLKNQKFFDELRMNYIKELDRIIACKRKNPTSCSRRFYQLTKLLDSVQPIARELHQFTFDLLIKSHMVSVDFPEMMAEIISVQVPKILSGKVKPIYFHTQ
# Sequence of mouse Peroxisome Proliferator-activated Receptor gamma (PPARg), Pparg (gene 19016) (P37238 whole entry, looked up, the tested form may be a part): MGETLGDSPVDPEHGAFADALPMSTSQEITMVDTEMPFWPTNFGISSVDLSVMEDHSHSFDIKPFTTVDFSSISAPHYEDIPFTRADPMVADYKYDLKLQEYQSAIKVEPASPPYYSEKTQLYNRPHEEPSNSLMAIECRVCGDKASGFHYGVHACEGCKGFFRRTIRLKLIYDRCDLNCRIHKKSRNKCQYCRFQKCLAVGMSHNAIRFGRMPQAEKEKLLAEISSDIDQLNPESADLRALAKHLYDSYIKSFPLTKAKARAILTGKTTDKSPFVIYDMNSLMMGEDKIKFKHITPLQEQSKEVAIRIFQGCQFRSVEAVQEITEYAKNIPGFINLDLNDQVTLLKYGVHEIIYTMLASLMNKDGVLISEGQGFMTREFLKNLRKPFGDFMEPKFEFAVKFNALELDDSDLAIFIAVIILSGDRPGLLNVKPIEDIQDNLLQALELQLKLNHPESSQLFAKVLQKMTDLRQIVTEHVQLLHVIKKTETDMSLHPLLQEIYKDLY
# Sequence of chicken Estrogen Receptor (ESR1), ESR1 (gene 396099) (P06212 whole entry, looked up, the tested form may be a part): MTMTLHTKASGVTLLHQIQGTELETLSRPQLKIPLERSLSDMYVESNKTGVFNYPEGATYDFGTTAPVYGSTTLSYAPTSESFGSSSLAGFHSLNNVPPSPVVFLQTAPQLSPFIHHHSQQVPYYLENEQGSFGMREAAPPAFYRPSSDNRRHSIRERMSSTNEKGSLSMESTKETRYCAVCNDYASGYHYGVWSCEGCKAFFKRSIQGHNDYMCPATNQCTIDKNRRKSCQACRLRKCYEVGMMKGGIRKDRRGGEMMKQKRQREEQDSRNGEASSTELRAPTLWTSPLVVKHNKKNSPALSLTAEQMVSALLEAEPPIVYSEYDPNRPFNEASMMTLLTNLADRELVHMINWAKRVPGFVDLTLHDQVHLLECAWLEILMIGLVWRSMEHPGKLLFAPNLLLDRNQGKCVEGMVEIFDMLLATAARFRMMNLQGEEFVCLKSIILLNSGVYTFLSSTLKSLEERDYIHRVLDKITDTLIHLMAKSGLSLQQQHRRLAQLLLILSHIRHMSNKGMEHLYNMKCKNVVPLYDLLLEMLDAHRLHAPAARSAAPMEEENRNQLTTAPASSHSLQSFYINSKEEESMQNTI
# Sequence of Estrogen receptor (Homo sapiens) (P03372 whole entry, looked up, the tested form may be a part): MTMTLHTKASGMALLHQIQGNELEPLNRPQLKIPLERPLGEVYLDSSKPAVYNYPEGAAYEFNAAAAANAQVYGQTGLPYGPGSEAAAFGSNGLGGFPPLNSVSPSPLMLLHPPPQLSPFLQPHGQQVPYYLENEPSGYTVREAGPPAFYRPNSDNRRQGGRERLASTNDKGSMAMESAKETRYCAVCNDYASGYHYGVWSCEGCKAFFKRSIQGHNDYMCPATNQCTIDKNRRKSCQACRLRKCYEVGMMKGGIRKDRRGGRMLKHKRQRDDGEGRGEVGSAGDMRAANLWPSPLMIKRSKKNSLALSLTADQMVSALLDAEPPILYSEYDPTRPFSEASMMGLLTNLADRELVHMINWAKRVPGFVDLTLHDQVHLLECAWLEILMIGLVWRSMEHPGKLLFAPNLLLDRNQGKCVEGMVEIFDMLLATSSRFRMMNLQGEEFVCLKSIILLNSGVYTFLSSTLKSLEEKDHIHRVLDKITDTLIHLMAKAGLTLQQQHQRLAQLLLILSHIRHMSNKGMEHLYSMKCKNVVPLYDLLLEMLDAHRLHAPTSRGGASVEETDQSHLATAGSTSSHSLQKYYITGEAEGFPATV
# Sequence of Peroxisome proliferator-activated receptor gamma (Homo sapiens) (P37231 whole entry, looked up, the tested form may be a part): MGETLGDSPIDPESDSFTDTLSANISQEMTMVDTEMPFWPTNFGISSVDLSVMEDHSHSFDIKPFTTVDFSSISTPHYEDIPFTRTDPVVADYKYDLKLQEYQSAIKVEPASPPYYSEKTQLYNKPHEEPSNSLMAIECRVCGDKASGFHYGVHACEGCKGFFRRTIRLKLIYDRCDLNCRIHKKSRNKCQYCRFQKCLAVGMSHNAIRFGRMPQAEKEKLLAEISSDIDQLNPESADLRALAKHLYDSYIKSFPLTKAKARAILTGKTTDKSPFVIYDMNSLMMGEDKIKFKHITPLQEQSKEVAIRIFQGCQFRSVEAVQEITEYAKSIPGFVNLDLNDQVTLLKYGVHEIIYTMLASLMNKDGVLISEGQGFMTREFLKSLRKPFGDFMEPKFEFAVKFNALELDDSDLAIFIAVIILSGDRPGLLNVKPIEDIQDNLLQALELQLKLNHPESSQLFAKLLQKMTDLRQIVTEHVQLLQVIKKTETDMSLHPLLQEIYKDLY
# Sequence of GAL4 Transcription Factor (Internal Marker), GAL4 (gene 855828) (P04386 whole entry, looked up, the tested form may be a part): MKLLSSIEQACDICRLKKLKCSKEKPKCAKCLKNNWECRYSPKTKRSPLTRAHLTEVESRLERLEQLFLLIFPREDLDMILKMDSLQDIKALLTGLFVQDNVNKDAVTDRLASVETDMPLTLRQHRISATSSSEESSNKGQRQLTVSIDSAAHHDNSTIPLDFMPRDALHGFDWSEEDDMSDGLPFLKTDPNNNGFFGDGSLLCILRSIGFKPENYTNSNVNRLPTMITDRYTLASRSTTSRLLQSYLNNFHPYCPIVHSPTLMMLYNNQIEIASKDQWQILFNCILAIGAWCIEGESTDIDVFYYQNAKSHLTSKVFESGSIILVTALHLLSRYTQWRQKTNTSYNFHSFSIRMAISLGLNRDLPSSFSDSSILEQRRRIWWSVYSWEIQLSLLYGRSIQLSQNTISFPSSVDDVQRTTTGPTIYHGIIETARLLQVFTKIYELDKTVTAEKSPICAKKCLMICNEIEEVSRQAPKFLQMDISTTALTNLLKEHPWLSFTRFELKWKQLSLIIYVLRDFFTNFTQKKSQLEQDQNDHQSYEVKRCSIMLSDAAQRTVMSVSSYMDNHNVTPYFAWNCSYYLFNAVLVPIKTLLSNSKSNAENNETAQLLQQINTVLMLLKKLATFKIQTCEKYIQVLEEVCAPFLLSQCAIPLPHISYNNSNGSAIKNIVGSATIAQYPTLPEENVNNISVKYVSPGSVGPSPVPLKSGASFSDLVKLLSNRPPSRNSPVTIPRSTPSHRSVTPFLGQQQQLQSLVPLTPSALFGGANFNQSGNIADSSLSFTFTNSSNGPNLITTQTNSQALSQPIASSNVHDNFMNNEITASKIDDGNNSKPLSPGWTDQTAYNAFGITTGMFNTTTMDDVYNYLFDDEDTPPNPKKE
# Sequence of Estrogen receptor beta (Homo sapiens) (Q92731 whole entry, looked up, the tested form may be a part): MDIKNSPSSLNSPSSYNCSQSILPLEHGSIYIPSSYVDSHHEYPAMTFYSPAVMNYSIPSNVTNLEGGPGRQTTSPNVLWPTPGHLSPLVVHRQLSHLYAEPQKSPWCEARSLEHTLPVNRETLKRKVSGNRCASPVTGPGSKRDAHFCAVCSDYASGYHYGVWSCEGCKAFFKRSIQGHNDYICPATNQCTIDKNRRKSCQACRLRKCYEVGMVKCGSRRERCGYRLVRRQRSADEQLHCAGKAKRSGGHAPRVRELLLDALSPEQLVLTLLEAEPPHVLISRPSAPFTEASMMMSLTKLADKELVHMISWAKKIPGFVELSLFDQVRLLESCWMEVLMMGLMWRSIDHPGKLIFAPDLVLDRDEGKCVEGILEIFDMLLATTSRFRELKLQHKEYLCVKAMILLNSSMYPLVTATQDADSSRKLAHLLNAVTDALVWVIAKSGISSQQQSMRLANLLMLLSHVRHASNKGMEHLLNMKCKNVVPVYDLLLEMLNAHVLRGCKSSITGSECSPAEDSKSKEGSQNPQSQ
compound,measurement,setting,value
CC12CC1(C)C(=O)N(c1cc(Cl)cc(Cl)c1)C2=O (configuration not stated),AC50,[1],81 µM (active)
same,outcome,[2],inactive
same,outcome,[3],inactive
same,AC50,[4],100 µM (active)
same,AC50,[5],30.9 µM (active)
same,outcome,[6],inactive
same,outcome,[7],inactive
same,AC50,AR (gene 367) [8],78.4 µM (active)
same,outcome,[9],inactive
same,outcome,[10],inactive
same,outcome,[11],inactive
same,outcome,[12],inactive
same,outcome,[13],inactive
same,AC50,[14],39.2 µM (active)
O=C1C2(Cl)C3(Cl)C4(Cl)C(Cl)(Cl)C5(Cl)C3(Cl)C1(Cl)C5(Cl)C24Cl (configuration not stated),AC50,[1],7.14 µM (active)
same,AC50,[2],0.271 µM (active)
same,AC50,[4],0.0284 µM (active)
same,AC50,[5],0.383 µM (active)
same,outcome,AR (gene 367) [15],inactive
same,outcome,[7],inactive
same,AC50,AR (gene 367) [8],7.92 µM (active)
same,outcome,[11],inactive
same,outcome,[12],inactive
C1CCC(NC2CCCCC2)CC1,outcome,[1],inactive
O=C(NCO)NCO,outcome,[1],inactive
CCOC(=O)Nc1cccc(OC(=O)Nc2ccccc2)c1,outcome,[1],inactive
ClC(Cl)=C(Cl)C(Cl)=C(Cl)Cl,outcome,[1],inactive
same,outcome,[6],inactive
CC(=O)C=C(C)C,outcome,[1],inactive
Cl/C=C\C[N+]12CN3CN(CN(C3)C1)C2,outcome,[1],inactive
same,AC50,[6],50 µM (active)
CC1(C)CCC(Cc2ccc(Cl)cc2)C1(O)Cn1cncn1 (configuration not stated),outcome,[1],inactive
same,outcome,[2],inactive
same,outcome,[3],inactive
same,AC50,[4],1.35 µM (active)
same,AC50,[16],5.17 µM (active)
same,outcome,[5],inactive
same,AC50,[6],74.5 µM (active)
same,outcome,[11],inactive
same,outcome,[12],inactive
same,outcome,[17],inactive
same,outcome,[13],inactive
same,outcome,[18],inactive
same,AC50,[14],78.6 µM (active)
Clc1nc(Cl)nc(Cl)n1,outcome,[1],inactive
same,outcome,[6],inactive
CC(C)(C)c1cc(O)ccc1O,AC50,[1],86.2 µM (active)
same,outcome,[2],inactive
same,outcome,[3],inactive
same,AC50,[4],8.92 µM (active)
same,AC50,[16],8.75 µM (active)
same,AC50,[5],8.26 µM (active)
same,AC50,[6],9.53 µM (active)
same,outcome,[11],inactive
same,outcome,[12],inactive
same,outcome,[18],inactive
same,AC50,[14],14.9 µM (active)
